These results are taken from the supplement of paper PMC6555819.

For the first assay, the system named is RARg homodimer (NR concentration 270 nM). Nature of the assay: PBM binding z-score (relative to random genomic background probes); higher = stronger binding; sequences stand for … in GC…GCGATTGACAGCGTAGAATGAAGG
The method in brief: (§1)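 Probes were double-stranded and carried 34-nt variable regions with direct-repeat seeds, single-nucleotide variants, half-site ablations and random human genomic background sequences, printed on custom Agilent 4×180K protein-binding microarrays. Arrays were incubated 1 h with ligand-free nuclear receptor dimers in PBS pH 7.4, 2% milk, 0.02% Triton X-100, 1 mM DTT, 0.2 mg/mL BSA and 0.4 mg/ml salmon testes DNA. Antibodies against each partner (one per run) detected binding, and scanned fluorescence was regression-normalized. Binding z-scores use the random background probes as reference.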
As to CCTCCTAGGTCATGGTCAGCTAATCTACAGTATG, the PBM binding z-score came to 4.49.
The same measure, in the same setting: the value for CCAGACAGGTGAAAGGTAACACAGTCTGGTACGC was 1.07.
AGAACGAGGGCAATGAGTTGATAGCGCGGGTGGC gave a PBM binding z-score of 1.44.
The sequence ATATGTAGGTTATCGGGTCAATCAGTTTGCGCAT yielded a PBM binding z-score of 2.68.
The same measure, in the same setting: the result for ACAGACAGATGAGTGAAGGTAACTCAGCTGGACG reads 0.543.
Still for that read-out and setting: the result for GCAGACAGGTGAAAAGCAGGTAACTCAGGGTGGC reads -0.088; that for TCGAGTAGGTTACCAAGGGGGCATTCAGCTTTCT, 1.87.
Same read-out and setting: the value for GCGACTGGGGCAAAGCAGGTTACCAAAAGGTTGG was 0.527; that for ATATGTAGGTTACATCCAGGTCATTCAGGCTATG was 2.4.
On to CCTACTGGGCCAAATGTCATTGATTCCAATGCTC, for which the PBM binding z-score was 0.594.
Still for that read-out and setting: the result for ACTGTTAGTTGACTTAGGGCAACCGATACGACGC reads 1.25.
Same read-out and setting: the value for ATCTAAAGGTCGAGGTGAGTATAGAGAAAGGGAA was 4.69; that for CCTAGTTGGTCAAGGGCACACACGCTATAGGTAC was 1.99.
The sequence TCTTGTAGATCAACAGGAGGCTAAGAAAGATCGA showed a PBM binding z-score of -0.13.
The same measure, in the same setting: the value for TCATATAGGTAAACAGGTGAAAATCCGTAAGTTA was 0.551; that for CGTCCAAGGTCTATGCTAGGTCAGTGAAAGCATT was 1.37.
Same read-out and setting: the result for CGTCCAAGGTCAAGGTCAGTGGAAGAGACTCGAA reads 7.58.
On to AGAATGAGGTTATTAAGTTCAGGGAATTGCGGTC, for which the PBM binding z-score was 1.43.
CCTTACGGGTCACTCCAGGTAATAGCATCGGAGT gave a PBM binding z-score of 4.02.
The sequence ATCGAAAGGACGACGAGGTGAGTATACACCGTTT showed a PBM binding z-score of 1.42.
Same read-out and setting: the result for CGTCCAAGGTCATAGGAGGTCAGTGAAGACAGAT reads 7.12; that for GATACAGGGTCAAGGCCAGAGAACGCGTATTGAT, 5.23; that for TCTATTAGTTGAAAGGCAACCGACGAGTCCGTTT, 0.111.
The same measure, in the same setting: the result for CCGACTGGGGCAAAGGTTACCATCCTCAGTACGA reads 1.56.
The same measure, in the same setting: the result for TCTTGTAGATCAAGCAGGATAAGAAAGCCTGAGT reads -0.0385; that for AGACCGAGGGCACGCTGAGTTGATAGCAGAGTAG, 2.06; that for TCTAGTTGGTCACCGAGGTCACACACGACGGGTA, 4.64.
CGTGCAAGGTCAGCAGGTCAGTGAAAGCGACGTG: the PBM binding z-score stood at 7.05.
CCTCGCAGGACAACAGGAGGTCAGAGCTGCCAGA yielded a PBM binding z-score of 2.57.
The same measure, in the same setting: the value for ATCTCTAGATAAAAGTTCAGTGAATCCCGAGGAT was 1.8; that for CCTAGCAGGCCAGGGTCAATCAAGCATTTCGCTT was 2.33; that for TCTTGTACATCAAAGGTTAAGAAAGCCGAAGCCT was 1.06.
The same measure, in the same setting: the value for ACTATTAGTTGAGACGAGGGCAACCGTTAGGTTG was 0.848; that for AGAATGAGGTTATTAAGATCAGGCAATTGCGGTC was 0.712.
On the same count and under the same terms, the result for GCATATAGATAATACAAGGTGAAAGTCCGATTGT reads 0.694; that for GCTTGTAGATCAAGGTTAGGAAAGACTAAGCTAA, -0.0948.
Turning to AGAATGATGTTATTAAGATCAGGGAATTGCGGTC, the PBM binding z-score was 0.00602.
CCGACTGGGGCAAAGGTTACCATTCTCAGTACGA displayed a PBM binding z-score of 1.6.
The same measure, in the same setting: the result for ATATGTAGGTTATCGGGTCATTTAGTTTGCGCAT reads 2.33.
With TCATATAGGTAAATGCTAGGTTAAAGTCCGATCT, the PBM binding z-score is 0.598.

The subject of the next assay is RXRa DBDmut IVT, anti-RXR (DBD mutation: RXRa K156A/R161A, NR concentration 90 nM). Described as above. In a few lines: as §1
In the case of CCTCCTAGGTCATGGTCAGCTAATCTACAGTATG, the PBM binding z-score was 1.04.
With CCAGACAGGTGAAAGGTAACACAGTCTGGTACGC, the PBM binding z-score is -0.201.
Same read-out and setting: the result for AGAACGAGGGCAATGAGTTGATAGCGCGGGTGGC reads 2.34; that for ATATGTAGGTTATCGGGTCAATCAGTTTGCGCAT, 1.45.
On the same count and under the same terms, the result for ACAGACAGATGAGTGAAGGTAACTCAGCTGGACG reads -0.223.
The same measure, in the same setting: the result for GCAGACAGGTGAAAAGCAGGTAACTCAGGGTGGC reads -0.616; that for TCGAGTAGGTTACCAAGGGGGCATTCAGCTTTCT, 1.26; that for GCGACTGGGGCAAAGCAGGTTACCAAAAGGTTGG, -0.337.
In the case of ATATGTAGGTTACATCCAGGTCATTCAGGCTATG, the PBM binding z-score worked out at 1.19.
Same read-out and setting: the result for CCTACTGGGCCAAATGTCATTGATTCCAATGCTC reads 0.342.
ACTGTTAGTTGACTTAGGGCAACCGATACGACGC displayed a PBM binding z-score of 0.609.
Still for that read-out and setting: the value for ATCTAAAGGTCGAGGTGAGTATAGAGAAAGGGAA was 1.33; that for CCTAGTTGGTCAAGGGCACACACGCTATAGGTAC was 0.232; that for TCTTGTAGATCAACAGGAGGCTAAGAAAGATCGA was 0.0884.
The same measure, in the same setting: the value for TCATATAGGTAAACAGGTGAAAATCCGTAAGTTA was 1.57; that for CGTCCAAGGTCTATGCTAGGTCAGTGAAAGCATT was 0.335.
Same read-out and setting: the result for CGTCCAAGGTCAAGGTCAGTGGAAGAGACTCGAA reads 3.79; that for AGAATGAGGTTATTAAGTTCAGGGAATTGCGGTC, 3.07.
As to CCTTACGGGTCACTCCAGGTAATAGCATCGGAGT, the PBM binding z-score stood at 1.48.
On the same count and under the same terms, the result for ATCGAAAGGACGACGAGGTGAGTATACACCGTTT reads -0.192.
The same measure, in the same setting: the value for CGTCCAAGGTCATAGGAGGTCAGTGAAGACAGAT was 3.93; that for GATACAGGGTCAAGGCCAGAGAACGCGTATTGAT was 2.64; that for TCTATTAGTTGAAAGGCAACCGACGAGTCCGTTT was 1.66.
Same read-out and setting: the value for CCGACTGGGGCAAAGGTTACCATCCTCAGTACGA was -0.109.
Regarding TCTTGTAGATCAAGCAGGATAAGAAAGCCTGAGT, the PBM binding z-score worked out at 0.533.
As for AGACCGAGGGCACGCTGAGTTGATAGCAGAGTAG, the PBM binding z-score turned out to be 1.49.
Same read-out and setting: the value for TCTAGTTGGTCACCGAGGTCACACACGACGGGTA was 1.4.
Still for that read-out and setting: the result for CGTGCAAGGTCAGCAGGTCAGTGAAAGCGACGTG reads 2.5; that for CCTCGCAGGACAACAGGAGGTCAGAGCTGCCAGA, 0.186; that for ATCTCTAGATAAAAGTTCAGTGAATCCCGAGGAT, 0.614.
The same measure, in the same setting: the result for CCTAGCAGGCCAGGGTCAATCAAGCATTTCGCTT reads 0.381; that for TCTTGTACATCAAAGGTTAAGAAAGCCGAAGCCT, 1.09.
ACTATTAGTTGAGACGAGGGCAACCGTTAGGTTG showed a PBM binding z-score of 0.599.
The sequence AGAATGAGGTTATTAAGATCAGGCAATTGCGGTC had a PBM binding z-score of 1.89.
Sequence GCATATAGATAATACAAGGTGAAAGTCCGATTGT came in with a PBM binding z-score of 0.234.
On the same count and under the same terms, the result for GCTTGTAGATCAAGGTTAGGAAAGACTAAGCTAA reads -0.199; that for AGAATGATGTTATTAAGATCAGGGAATTGCGGTC, -0.521; that for CCGACTGGGGCAAAGGTTACCATTCTCAGTACGA, 0.683.
Same read-out and setting: the value for ATATGTAGGTTATCGGGTCATTTAGTTTGCGCAT was 1.69.
Still for that read-out and setting: the result for TCATATAGGTAAATGCTAGGTTAAAGTCCGATCT reads 1.74.
